# Measurements as given in PubChem BioAssay.
# Active and inactive are the calls of the source. Unless noted, no rule for the calls is given here.
# Assays:
# [1] = HepG2 liver cancer cell viability effects, profiling panel, resazurin fluorescence, 24 h, PK04 Diversity Set (AID 1172); settings: higher = more signal
# [2] = basal S. cerevisiae growth modulation, no modifier, primary screen, OD600, strain BY4716, 24 h, basal condition (AID 1173); settings: OD600, 24 h, higher = more signal, called active from +8 up or from −8 down
# [3] = MM1S myeloma cell viability, profiling panel, resazurin fluorescence, basal, 24 h, PK04 Diversity Set (AID 1174); settings: higher = more signal, called active from +8 up or from −8 down;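 also: MM1S multiple myeloma cell line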
# [4] = molecular target: Dihydroorotate dehydrogenase (quinone), mitochondrial (Plasmodium falciparum (isolate 3D7)) (UniProt Q08210); experiment: PfDHODH enzyme inhibitors, primary screen, biochemical, C-terminal His tag, absorbance 600 nm (AID 1175); settings: DCIP absorbance 600 nm, higher = more signal, called active from +8 up or from −8 down;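 also: recombinant parasite enzyme with a five histidine tag at its C terminus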
# [5] = P. aeruginosa biofilm formation inhibitors, primary screen, strain PAO1, LB-PBS medium, absorbance 600 nm (AID 1176); settings: P. aeruginosa PAO1 growth/biofilm, A600, 12 h; higher = more signal
# [6] = S. cerevisiae RM11-1a growth modifiers, primary screen, strain RM11-1a, OD600, basal, 24 h (AID 1177); settings: OD600, 24 h, higher = more signal, called active from +8 up or from −8 down;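 also: cultures grown under basal conditions with no added stressor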
# [7] = E. coli acrAB mutant growth effects, primary screen, E. coli filamentation inducers, strain DRC39, OD650, 24 h (AID 1178); settings: higher = more signal, called active from +8 up or from −8 down;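 also: growth measured as culture turbidity by optical density at 650 nm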
# [8] = E. coli acrAB mutant growth effects, primary screen, E. coli filamentation inducers, strain DRC39, OD650, 48 h (AID 1179);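 also: screen aims at cell division blockers that make cells filament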; settings: E. coli DRC39 delta-acrAB growth, higher = more signal, called active from +8 up or from −8 down
# [9] = RPMI8226 myeloma cell viability, profiling panel, resazurin fluorescence, basal, 24 h, PK04 Diversity Set (AID 1180); settings: higher = more signal;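 also: RPMI8826 multiple myeloma cell line at 5000 cells per well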
# [10] = molecular target: E3 ubiquitin-protein ligase XIAP (Homo sapiens) (UniProt P98170); experiment: XIAP binders, primary screen, biophysical, small-molecule microarray, fluorescence 635 nm (AID 1181); settings: small-molecule microarray binding, higher = more signal;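 also: score merges 667 nm emission and signal to noise over triplicate slides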
# [11] = test system: XIP peptide (Xip251-270) binding; experiment: small-molecule binders of XIP peptide, primary screen, biochemical, small-molecule microarray, fluorescence 635/667 nm, 0.1 µg/mL protein (AID 1182); settings: fluorescent protein binding, 635 nm, higher = more signal, called active from +8 up or from −8 down
# XIP peptide (Xip251-270) = experiment: small-molecule binders of XIP peptide, primary screen, biochemical, small-molecule microarray, fluorescence 635/667 nm, 0.5 µg/mL protein (AID 1183); settings: small-molecule microarray binding, fluorescence 635 nm; higher = more signal
# [12] = Plasmodium falciparum growth inhibition, primary screen, strain 3D7, DAPI fluorescence, 100 nL (AID 1184);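 also: parasites grown inside human red blood cells in medium with human serum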; settings: P. falciparum 3D7 growth, 3 d, higher = more signal
# [13] = molecular target: Homeobox protein Hox-A13 (Mus musculus) (UniProt Q62424); experiment: inhibitors of HoxA13-DNA binding, primary screen, biochemical, fluorescence polarization, labeled oligonucleotide (AID 1185); settings: 15 min, higher = more signal, called active from +8 up or from −8 down
# [14] = inhibitors of hydroxyurea-induced Chk1 phosphorylation, primary screen, imaging, HeLa, phospho-Chk1 antibody, percent positive cells (AID 1186); settings: hydroxyurea-induced phospho-Chk1 immunofluorescence imaging, higher = more signal
# [15] = inhibitors of hydroxyurea-induced Chk1 phosphorylation, primary screen, imaging, HeLa, phospho-Chk1 nuclear intensity (AID 1187); settings: hydroxyurea-induced phospho-Chk1 immunofluorescence imaging, higher = more signal
# Sequence of E3 ubiquitin-protein ligase XIAP (Homo sapiens) (P98170 whole entry, looked up): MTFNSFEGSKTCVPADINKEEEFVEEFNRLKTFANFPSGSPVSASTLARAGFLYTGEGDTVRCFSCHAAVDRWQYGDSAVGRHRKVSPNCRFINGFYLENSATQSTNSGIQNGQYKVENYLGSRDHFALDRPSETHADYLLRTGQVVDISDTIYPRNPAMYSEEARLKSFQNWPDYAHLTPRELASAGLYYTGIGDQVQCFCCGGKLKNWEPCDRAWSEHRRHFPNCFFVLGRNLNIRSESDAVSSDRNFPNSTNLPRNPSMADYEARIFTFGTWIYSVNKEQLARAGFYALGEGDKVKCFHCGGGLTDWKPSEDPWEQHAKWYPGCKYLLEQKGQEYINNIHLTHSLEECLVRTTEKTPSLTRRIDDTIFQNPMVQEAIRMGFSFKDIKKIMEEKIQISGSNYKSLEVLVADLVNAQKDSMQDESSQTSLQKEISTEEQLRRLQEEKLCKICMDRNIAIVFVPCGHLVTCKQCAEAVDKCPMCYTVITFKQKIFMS
# Sequence of Dihydroorotate dehydrogenase (quinone), mitochondrial (Plasmodium falciparum (isolate 3D7)) (Q08210 whole entry, looked up): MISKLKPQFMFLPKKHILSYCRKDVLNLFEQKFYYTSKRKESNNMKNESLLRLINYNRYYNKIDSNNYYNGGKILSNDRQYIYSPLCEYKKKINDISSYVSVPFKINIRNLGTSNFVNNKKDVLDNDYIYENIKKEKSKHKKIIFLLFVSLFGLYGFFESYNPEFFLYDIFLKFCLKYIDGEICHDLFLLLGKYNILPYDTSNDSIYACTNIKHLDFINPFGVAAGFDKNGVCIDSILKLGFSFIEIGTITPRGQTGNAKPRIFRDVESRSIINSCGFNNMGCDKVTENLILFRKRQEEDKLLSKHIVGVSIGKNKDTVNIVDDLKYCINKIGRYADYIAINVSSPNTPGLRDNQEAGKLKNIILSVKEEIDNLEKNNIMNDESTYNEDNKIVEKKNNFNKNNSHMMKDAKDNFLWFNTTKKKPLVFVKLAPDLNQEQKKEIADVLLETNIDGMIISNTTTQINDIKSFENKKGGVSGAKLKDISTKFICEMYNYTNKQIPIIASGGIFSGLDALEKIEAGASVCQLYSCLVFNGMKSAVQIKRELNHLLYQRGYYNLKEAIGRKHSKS
# Sequence of Homeobox protein Hox-A13 (Mus musculus) (Q62424 whole entry, looked up): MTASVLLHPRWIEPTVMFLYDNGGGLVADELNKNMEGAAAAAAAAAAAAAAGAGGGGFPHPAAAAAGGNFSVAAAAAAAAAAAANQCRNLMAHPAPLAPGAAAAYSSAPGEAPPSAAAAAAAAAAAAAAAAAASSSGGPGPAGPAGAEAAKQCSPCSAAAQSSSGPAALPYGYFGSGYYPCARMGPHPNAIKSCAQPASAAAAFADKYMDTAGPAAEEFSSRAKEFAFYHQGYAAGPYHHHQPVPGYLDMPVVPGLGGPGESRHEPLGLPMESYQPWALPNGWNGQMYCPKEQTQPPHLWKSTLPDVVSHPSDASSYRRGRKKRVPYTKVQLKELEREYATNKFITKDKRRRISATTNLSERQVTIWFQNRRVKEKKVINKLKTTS
SMILES,z-score [1],z-score [2],z-score [3],composite z-score [4],z-score [5],z-score [6],z-score [7],z-score [8],z-score [9],composite z-score [10],composite z-score [11],composite z-score (XIP peptide (Xip251-270)),z-score [12],z-score [13],z-score [14],z-score [15]
CC(C)CN1C(=O)[C@@]2(Cc3ccccc31)c1ccccc1C(=O)N(Cc1ccccc1C(F)(F)F)[C@H]2c1ccc(CO)cc1,0.869,-1.94 (inactive),-0.696 (inactive),-4.83 (inactive),-0.103 (inactive),-2.06 (inactive),0.897 (inactive),1.72 (inactive),0.478,0.661,-0.334 (inactive),-0.0449,-0.141,0.0026 (inactive),-0.417 (inactive),-0.408 (inactive)
CO[C@H]1O[C@H](CO)[C@@H](OC(=O)Nc2ccc(C(F)(F)F)cc2)[C@H](OC(=O)Nc2ccc3c(c2)OCO3)[C@H]1OC(=O)Nc1ccc2c(c1)OCO2,-1.9,0.634 (inactive),-3.06 (inactive),-0.605 (inactive),0.854 (inactive),1.37 (inactive),0.436 (inactive),-0.553 (inactive),-3.35,-0.289,1.22 (inactive),0.898,-1.76,-3.94 (inactive),-0.318 (inactive),-0.559 (inactive)
CN(C)CCCCNC(=O)[C@H]1C[C@H]2C(=O)N[C@@H](CCCCN(C)C)C(=O)N2[C@H]1c1cccc(OCCO)c1,1.11,0.427 (inactive),0.895 (inactive),-0.493 (inactive),-1.48 (inactive),0.807 (inactive),0.0233 (inactive),-0.0221 (inactive),0.45,-0.0559,1.64 (inactive),0.675,0.649,-3.26 (inactive),0.368 (inactive),0.217 (inactive)
COCCOC(=O)N1C(=O)[C@@]2(c3ccccc31)[C@H](C(=O)N1CCN(c3ncccn3)CC1)[C@H]1C(=O)O[C@H](c3ccccc3)[C@H](c3ccccc3)N1[C@@H]2c1ccc(OCCO)cc1,0.0481,1.89 (inactive),0.351 (inactive),-1.04 (inactive),2 (inactive),2.64 (inactive),0.0841 (inactive),1.19 (inactive),0.253,0.0924,0.707 (inactive),0.791,-1.93,-0.387 (inactive),0.065 (inactive),0.182 (inactive)
C=CC[C@@]12N=C(c3ccc(OCCCO)cc3)O[C@@H]1c1ccccc1N(CCS(=O)(=O)c1ccccc1)C2=O,0.653,0.0618 (inactive),-1.97 (inactive),0.0628 (inactive),-0.251 (inactive),0.379 (inactive),0.907 (inactive),1.6 (inactive),-1.07,0.0303,2.13 (inactive),0.767,-2.01,-2.38 (inactive),-0.641 (inactive),-0.295 (inactive)
COC(=O)[C@H](Cc1ccccc1)N1CC(/C=C/C2CC2)=C[C@@H]1[C@@H](O)Cc1ccccc1,1.09,-2.65 (inactive),-2.24 (inactive),0.114 (inactive),0.294 (inactive),0.385 (inactive),0.461 (inactive),0.658 (inactive),-0.277,-0.0414,0.971 (inactive),0.639,-0.547,-5.53 (inactive),-0.613 (inactive),-0.713 (inactive)
CCCCN1CC=CC23O[C@@H]4C=CCOC(=O)[C@@H]4[C@H]2C(=O)N(CCCO)[C@@H]3C1=O (stereo partly specified),-1.09,-0.233 (inactive),-0.788 (inactive),-0.284 (inactive),-0.193 (inactive),0.164 (inactive),-1.33 (inactive),-1.28 (inactive),-0.848,0.106,0.769 (inactive),-0.374,-1.81,-4.48 (inactive),-0.247 (inactive),-0.169 (inactive)
CCOC(=O)C[C@H]1[C@H](OC(=O)Cc2ccc3c(c2)OCO3)[C@@H](NC(=O)Cc2ccc(OC)cc2)c2cc(OCCCO)ccc2N1C(=O)c1ccccc1,-0.174,-0.0578 (inactive),-0.727 (inactive),0.0225 (inactive),-0.218 (inactive),0.42 (inactive),-0.296 (inactive),0.386 (inactive),0.66,-0.406,1.08 (inactive),-0.0883,-0.382,-2.51 (inactive),-0.543 (inactive),-0.165 (inactive)
COCCOC(=O)N1C(=O)[C@@]2(c3ccccc31)[C@H](c1ccc(OCCO)cc1)N1[C@H](c3ccccc3)[C@H](c3ccccc3)OC(=O)[C@H]1[C@@H]2C(=O)Nc1nc2ccccc2s1,0.269,1.29 (inactive),-0.657 (inactive),-0.383 (inactive),2 (inactive),1.11 (inactive),-0.176 (inactive),-0.524 (inactive),0.0486,0.259,1.72 (inactive),0.745,-0.365,0.0267 (inactive),-0.0021 (inactive),-0.178 (inactive)
O=C(NC1CC1)[C@@H]1c2ccccc2C(=O)N(Cc2ccccc2)[C@H]1c1ccc(CO)cc1,0.0991,0.172 (inactive),-0.556 (inactive),-0.0098 (inactive),-0.149 (inactive),0.0831 (inactive),0.693 (inactive),1.58 (inactive),0.904,0.159,1.38 (inactive),0.752,-1.55,-2.86 (inactive),-0.556 (inactive),-0.679 (inactive)
CO[C@H]1O[C@H](CO)[C@@H](OC(=O)c2ccc(Br)cc2)[C@@H]2OC(=O)[C@@H](Cc3ccc4ccccc4c3)C/C=C/C[C@H](Cc3ccc4ccccc4c3)C(=O)O[C@@H]12,-0.213,-1.23 (inactive),-0.612 (inactive),-1.92 (inactive),-0.649 (inactive),-1.34 (inactive),0.738 (inactive),1.03 (inactive),0.402,0.0848,1.08 (inactive),0.266,-0.0936,-5.67 (inactive),-0.555 (inactive),-0.449 (inactive)
CC(=O)N1Cc2ccccc2C[C@]2(N=C(c3ccc(OCCCO)cc3)O[C@@H]2c2ccccc2)C1=O,-0.908,-0.776 (inactive),-2.6 (inactive),-0.375 (inactive),0.122 (inactive),1.93 (inactive),1.55 (inactive),1 (inactive),-3.96,0.247,1.84 (inactive),0.836,-1.42,-4.24 (inactive),-0.151 (inactive),-0.0442 (inactive)
COc1ccc(NN2C(C(O)c3ccco3)C=CC3C(=O)N(C4CCCCC4)C(=O)C32)cc1 (stereo unspecified),0.502,-1.11 (inactive),-1.59 (inactive),0.181 (inactive),0.546 (inactive),-0.0552 (inactive),-0.624 (inactive),-0.109 (inactive),-1.55,0.065,0.902 (inactive),0.68,-0.244,-3.76 (inactive),-0.266 (inactive),-0.504 (inactive)
C=CCN1C(=O)[C@@]2(O[C@@H](CCO)[C@H]([Si](C)(C)c3ccc(OC)cc3)[C@H]2C)c2cc(N3C(=O)c4ccccc4Oc4ccccc43)ccc21,-6.08,-0.0065 (inactive),-8.62 (active),0.614 (inactive),1.95 (inactive),3.35 (inactive),2.24 (inactive),1.9 (inactive),-6.24,-0.172,0.227 (inactive),0.536,-2.52,-4.25 (inactive),-0.948 (inactive),-0.004 (inactive)
CC(=O)n1cc(C(O)C2C=CC3C(=O)N(c4ccccc4)C(=O)C3N2Nc2ccccc2)c2ccccc21 (stereo unspecified),-1.51,-3.18 (inactive),-2.12 (inactive),0.342 (inactive),0.807 (inactive),0.127 (inactive),-0.0484 (inactive),-0.602 (inactive),-1.76,0.0297,0.853 (inactive),-0.515,-0.4,-3.42 (inactive),0.863 (inactive),0.355 (inactive)
C[N+](C)(C)CCCC[C@@H]1NC(=O)[C@@H]2C[C@H](C(=O)O)[C@H](c3ccc(O)cc3)N2C1=O,-1.16,0.824 (inactive),0.18 (inactive),-11.6 (active),0.103 (inactive),0.0252 (inactive),0.233 (inactive),0.596 (inactive),-0.339,-0.199,2.65 (inactive),0.124,-0.195,-1.93 (inactive),0.115 (inactive),0.274 (inactive)
